Luc counter: counter-screen: inhibitors of Kinase-Glo firefly luciferase; 0.28% of 200,000 active; Kinase-Glo luciferase, ATP luminescence, 8 min; AID 1379; Potency, µM (top dose mostly 38.3 µM), inactives show at the highest dose activity change, negative = inhibition, hits mostly inhibitors; Q27757; also: % is scaled to controls: 0 for no effect and ±100 for the full control effect; nearly all actives have a fitted effect of over 60% in size
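Recombinant Kinase-Glo luciferase, 10 uM ATP (linear range), luciferin; imidazole pH 7.2 / KCl / MgCl2 / Tween / BSA buffer; 8 min RT; luminescence.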
ELG1 genotox: inducers of genotoxicity in HEK293T ELG1-luciferase cells; AID 504466; Potency, µM (doses to about 46 µM), for inactives: at the top dose activity change, positive = activation, actives largely listed as activators; 1.3% of 330,000 active; HEK293T ELG1-luciferase reporter, luminescence, 16 h; also: % of control where 0% means no effect; nearly all actives have a fitted effect of over 60% in size
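16 hr compound incubation (37 °C, 5% CO2) of HEK293T cells carrying luciferase-tagged ELG1; luciferase then measured by ONE-Glo luminescence after 30 min at RT.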
SMN2 splice enh: SMN2 splice variant enhancement; Potency, µM (top dose mostly 46.1 µM), for inactives: at the highest dose activity change, positive = activation, most hits filed as activators; AID 1458; HEK293 SMN2-luciferase splicing reporter, luminescence, 30-36 h; 2.8% of 210,000 active; also: % of control where 0% means no effect; nearly all actives have a fitted effect of over 55% in size
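HEK293 cells carry an SMN2 […]–luciferase reporter in which exon 7 inclusion puts luciferase in frame. Cells were plated 10-12 h before compound addition, then incubated 30-36 h at 37C. ONE-Glo luminescence was read; sodium butyrate at 4.5 mM final served as control.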
NPC1 promoter act: activates the NPC1 promoter. 2.4% of 320,000 active. Huh7 NPC1 promoter luciferase reporter, 24 h. Potency, µM (highest dose often 9.22 µM), for the others: at the top dose activation, actives largely listed as activators; also: % of control where 0% means no effect; nearly all actives have a fitted effect of over 60% in size
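Luminescence read-out of NPC1 promoter-driven luciferase in stably transfected Huh7 cells; compounds delivered in DMSO and left 24 h at 37C, 5% CO2, qHTS titration format.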
FLuc modulator: inhibits or activates purified firefly luciferase, miR-21 counter-screen. P08659. 6.9% of 360,000 active. purified FLuc, Km substrates, luminescence inhibition. AID 588342. Potency, µM (highest dose often 57.5 µM), inactives show at the top dose activity change, negative = inhibition, most hits filed as inhibitors;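 also: plate controls were vehicle for no effect and reference inhibitor for full effect; nearly all actives have a fitted effect of over 55% in size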
Target sequence (P08659 whole entry, looked up): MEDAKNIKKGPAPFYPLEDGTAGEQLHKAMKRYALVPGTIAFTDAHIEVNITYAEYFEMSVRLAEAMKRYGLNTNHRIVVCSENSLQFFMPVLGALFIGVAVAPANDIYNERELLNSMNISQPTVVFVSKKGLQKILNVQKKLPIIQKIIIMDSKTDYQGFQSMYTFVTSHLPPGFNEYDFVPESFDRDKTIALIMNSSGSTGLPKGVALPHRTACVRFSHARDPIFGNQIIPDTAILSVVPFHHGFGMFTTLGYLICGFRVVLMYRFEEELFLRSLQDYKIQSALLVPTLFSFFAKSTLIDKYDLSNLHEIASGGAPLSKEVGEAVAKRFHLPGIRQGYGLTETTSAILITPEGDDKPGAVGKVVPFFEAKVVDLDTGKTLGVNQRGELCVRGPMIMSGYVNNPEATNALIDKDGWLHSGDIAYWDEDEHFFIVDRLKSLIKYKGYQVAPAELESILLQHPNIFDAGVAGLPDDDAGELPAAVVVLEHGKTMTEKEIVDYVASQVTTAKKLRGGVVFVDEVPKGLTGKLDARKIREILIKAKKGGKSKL
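Purified P. pyralis luciferase (10nM final) with 10uM D-luciferin and 10uM ATP (Km levels) in 50mM Tris acetate pH 7.5, 10mM Mg acetate, 0.01% Tween-20, 0.05% BSA; qHTS 6-point titration, ~60 µM downward; luminescence read.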
Rab9 promoter act: activates the Rab9 promoter; Huh7 Rab9 promoter-luciferase reporter, luminescence, 24 h; Potency, µM (series often up to 9.22 µM), inactives show top-dose activation, negative = inhibition, usual class: activators; 2.8% of 320,000 active; also: % of control where 0% means no effect; nearly all actives have a fitted effect of over 60% in size
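Measured in stably transfected Huh7 cells bearing a Rab9 promoter–luciferase construct: 24 h compound treatment at 37 °C, followed by luminescence detection.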
The depositor's hits bear a star; ? = inconclusive; nt = not tested or not shown; [ ] = remark or other dose. The list is not random: actives were taken first. Their share in the collection is about 7.3%. Calls follow the shape of the dose curve; as a rule, active = well fitted curve in the direction sought with a large enough effect; inconclusive = small, poorly fitted or top-dose-only effect, or another doubt; inactive = no such curve, though single readings can be large; an effect the other way counts as inactive or inconclusive. Potency is read from the fitted curve at half-maximal effect.

SMILES | Luc counter | ELG1 genotox | SMN2 splice enh | NPC1 promoter act | FLuc modulator | Rab9 promoter act
O=C1N/C(=C/c2ccc(N3CCOCC3)o2)C(=O)N1c1cccc(Cl)c1 | 1% | 10% | -2% | 14% | 21µM* | ?
O=C(Nc1nc2ccccc2[nH]1)C1CC1 | -11% | 10% | 10µM* | -15% | ? | 0%
Cc1ccc(C(=O)COC(=O)C2CCC2)cc1 | nt | 2% | nt | 0% | 0.38µM* | -3%
O=C(CC(Sc1ccccc1)c1cccs1)c1ccco1 (stereo not drawn) | 5% | -1% | -12% | -5% | ? | 4%
CCOc1cc(/C=C2\NC(=S)N(c3c(C)n(C)n(-c4ccccc4)c3=O)C2=O)ccc1O | -1% | 2% | 3% | -4% | -1% | -5%
Nc1cc([N+](=O)[O-])ccc1C(=O)O | nt | nt | -6% | nt | nt | nt
O=C(C1CCCCC1)N1CC(=O)N2CCc3ccccc3[C@@H]2C1 | -1%[17.1 µM] | nt | -2%[20.6 µM] | nt | nt | nt
O=C(O)c1ccc(CNCc2cccc(OCc3ccc(F)cc3)c2)cc1 | nt | 0% | nt | -9% | 5% | 2%
CS(=O)(=O)N(CC(N)=O)c1ccc2c(c1)OCO2 | 2% | 0% | 4% | -2% | 3%[2.3 µM] | 2%
COCCNC(=S)NNC(=O)c1cc(-c2cccnc2)nc2ccccc12 | nt | 1% | nt | -2% | 8.5µM* | 0%
CCOC(=O)C1(Cc2ccccc2C)CCCN(C(=O)CCc2cccnc2)C1 (stereo not drawn) | 0% | 0% | nt | -2% | ? | 10%
CCOc1ccc(Nc2nc(Cc3nnc(SCC(N)=O)o3)cs2)cc1 | 0% | 5% | -13% | -2% | 15µM* | -1%
CCC1Oc2ccc(C)cc2N(Cc2cccc(C)c2)C1=O (stereo not drawn) | -5% | 2% | -11% | -3% | -5% | 5%
Cc1ccc(NC(=O)CCOc2ccccc2)cc1 | nt | ? | nt | ? | 13µM* | 3.5µM*
O=C(O)C1CSC(c2coc3ccccc3c2=O)N1 (stereo not drawn) | -1% | 1% | 19% | 1% | 3% | -9%
Cc1ccccc1NC(=O)c1cccc(NC(=O)c2ccco2)c1 | nt | -1% | nt | -3% | ? | 0%
CC(=O)OCC(=O)N1N=C(c2ccc3ccccc3c2)CC1c1ccccc1 (stereo not drawn) | 3% | 8% | 22% | ? | -11% | 3.2µM*
O=C(N/N=C/c1cccnc1)c1ccc(O)cc1 | nt | 2% | nt | 12% | ? | 3%
COC(=O)CNC(=O)C1(CC(C)C)C=CCN1C(C)=O (stereo not drawn) | -3% | nt | 13µM* | nt | nt | nt
CCn1c(-c2ccccc2O)n[nH]c1=S | -7% | 2% | -10% | 4% | 0% | 2%
COC(=O)/C(=C1\OC(=O)C(c2ccccc2)C1=O)c1ccccc1 (stereo not drawn) | -2% | nt | 13µM* | nt | nt | nt
COC(=O)c1ccc(-c2csc(NC(=O)c3c(C)noc3C)n2)cc1 | nt | -8% | nt | 3% | ? | 19%
O=c1c2ccccc2nc2ccccn12 | -4% | ? | ? | 22% | -19% | 6%
CCN(CC)c1ccc(NC(=O)c2cc(C)nc3c2c(C)nn3-c2cccc(F)c2)c(C)c1 | nt | nt | nt | nt | -9% | nt
CC(C)(C)c1csc(NC(=O)C2=COCCO2)n1 | nt | ? | nt | 3.2µM* | 9.5µM* | 2.5µM*
SMILES | Luc counter | ELG1 genotox | SMN2 splice enh | NPC1 promoter act | FLuc modulator | Rab9 promoter act
c1ccc(-c2nnc(NC3=NCCC3)o2)cc1 | ? | 1.8µM* | 8.9µM* | ? | 6µM* | 0.35µM*
C[C@]12CCC3c4ccc(O)cc4CCC3C1CC(O)C2O (stereo partly drawn) | 2% | nt | 6% | nt | nt | nt
CC(C)C(=O)Nc1cccc(-c2csc(-c3ccccc3)n2)c1 | -2% | -1% | ? | -2% | 17µM* | -1%
Cc1cnc(NC(=O)C2COc3ccccc3O2)s1 (stereo not drawn) | -20% | ? | 10µM* | 0.1µM* | 0.67µM* | 0.32µM*
COC(=O)Cc1c(C)nc2nc(NCc3ccc(Br)cc3)[nH]n2c1=O | nt | nt | 5% | nt | ? | nt
Cc1cccc(Cn2ccc(NC(=O)c3ccc4c(c3)OCO4)n2)c1 | 1% | 6% | -4% | -1% | 17µM* | 3%
CN(C)C(=S)Nc1nc2ccccc2s1 | -1% | ? | nt | ? | 12µM* | ?
COC(=O)C1=CN(c2cccc(C)c2)C=C(C(=O)OC)C1c1cc(OC)c(O)c([N+](=O)[O-])c1 | -2% | -8% | -4% | -3% | 17µM* | -2%
Cn1nc(C(=O)N2CCN(c3ccc([N+](=O)[O-])cc3)CC2)c2c1-c1ccccc1S(=O)(=O)C2 | nt | 6% | nt | -4% | -1% | -14%
O=C(N/N=C1\CCc2ccccc21)c1ccncc1 | -5% | ? | 20µM* | ? | 21µM* | ?
CCOC(=O)c1c(C)nc(SC)c(C#N)c1-c1ccccc1 | 2% | 4% | 12% | -3% | -4% | -4%
CCc1nnc(NC(=O)C2CCCCC2)s1 | 7% | 1% | 8% | 11% | 1% | 19%
Cc1nn(C(C)(C)C)c(OC(=O)c2ccc3c(c2)OCO3)c1S(=O)(=O)c1ccccc1 | 1% | -6% | 17% | -4% | -3% | 9%
CCn1c(SCC(=O)c2cccs2)nnc1-c1ccco1 | -2% | 17% | -1% | 17% | 21µM* | 21%
CCOC(=O)Cc1csc(NC(=O)c2ccc(F)cc2)n1 | nt | -4% | nt | -3% | ? | 0%
CCOc1ccc2[nH]c(C(=O)N/N=C/c3ccccc3OC)cc2c1 | nt | -4% | nt | -22% | 15µM* | -15%
COc1ccc(NC(=O)C(=O)c2cn(CC(=O)N3CCCC3)c3ccccc23)cc1 | nt | ? | nt | -16% | 12µM* | -21%
CN(C)c1ccc(CNc2nc3ccccc3s2)cc1 | nt | 0.46µM* | nt | 0.1µM* | 0.24µM* | 0.25µM*
O=C(Nc1ccc(Cl)cc1)c1ccc(-c2ccccn2)s1 | nt | 23% | nt | 1.6µM* | ? | 2.8µM*
COc1cccc(NC(=O)Nc2ccc3c(c2)N(C)C(=O)CS3)c1 | -2% | -12% | 14% | 0% | 12µM* | -3%
COc1ccc(-c2ccc(=O)n(Cc3c(F)cccc3Cl)n2)cc1 | nt | 6% | nt | 3% | ? | -2%
COc1ccc(-c2nc(-n3c(C)c(C(C)=O)c(C(C)=O)c3C)sc2C)cc1 | 1% | -4% | -46% | 0% | 7% | 20%
CCc1ccc(/C=C2/SC(=S)N(CCC(=O)Nc3cccnc3)C2=O)cc1 | nt | 17% | nt | -1% | 0.85µM* | -9%
CCC(=O)Nc1ccc2c(c1)nc1n2CCSC1 | -4% | 15% | -24% | 0% | ? | -4%
